In ChEMBL document CHEMBL1961873, “Compounds: GSK PKIS; Assays: Nanosyn kinase panel” (2012):

Tests used:
[1] = target: Sphingosine kinase 1 (Homo sapiens) (UniProt Q9NYA1); settings: at 1 µM;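 further: mean SPHK1 inhibition value reported from the GSK PKIS kinase panel screen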
[2] = target: T1, Sphingosine kinase 2 (Homo sapiens) (UniProt Q9NRA0); settings: at 0.1 µM
T1 sequence (whole entry): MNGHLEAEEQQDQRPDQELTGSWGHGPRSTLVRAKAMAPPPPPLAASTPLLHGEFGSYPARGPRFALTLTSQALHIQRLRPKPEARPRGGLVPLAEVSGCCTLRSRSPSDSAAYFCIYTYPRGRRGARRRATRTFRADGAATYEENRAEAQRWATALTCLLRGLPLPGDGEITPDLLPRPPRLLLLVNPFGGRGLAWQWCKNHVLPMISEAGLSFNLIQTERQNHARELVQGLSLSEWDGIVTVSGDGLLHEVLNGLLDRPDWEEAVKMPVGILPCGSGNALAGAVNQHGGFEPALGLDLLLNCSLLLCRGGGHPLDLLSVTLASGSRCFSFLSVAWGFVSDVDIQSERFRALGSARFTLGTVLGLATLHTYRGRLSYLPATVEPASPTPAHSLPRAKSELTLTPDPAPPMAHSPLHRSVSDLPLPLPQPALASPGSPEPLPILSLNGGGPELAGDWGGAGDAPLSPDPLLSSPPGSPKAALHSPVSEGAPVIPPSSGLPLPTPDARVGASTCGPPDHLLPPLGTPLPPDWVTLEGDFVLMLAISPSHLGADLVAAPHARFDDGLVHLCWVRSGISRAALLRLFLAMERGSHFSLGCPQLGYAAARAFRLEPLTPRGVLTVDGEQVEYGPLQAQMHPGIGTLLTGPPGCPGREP

[3] = target: T1, Sphingosine kinase 2 (Homo sapiens); settings: at 1 µM
[4] = target: Casein kinase II subunit alpha (Homo sapiens) (UniProt P68400); settings: at 0.1 µM
[5] = target: Casein kinase II subunit alpha (Homo sapiens) (UniProt P68400); settings: at 1 µM
[6] = target: T2, Inhibitor of nuclear factor kappa-B kinase subunit alpha (Homo sapiens) (UniProt O15111); settings: at 0.1 µM
T2 sequence (whole entry): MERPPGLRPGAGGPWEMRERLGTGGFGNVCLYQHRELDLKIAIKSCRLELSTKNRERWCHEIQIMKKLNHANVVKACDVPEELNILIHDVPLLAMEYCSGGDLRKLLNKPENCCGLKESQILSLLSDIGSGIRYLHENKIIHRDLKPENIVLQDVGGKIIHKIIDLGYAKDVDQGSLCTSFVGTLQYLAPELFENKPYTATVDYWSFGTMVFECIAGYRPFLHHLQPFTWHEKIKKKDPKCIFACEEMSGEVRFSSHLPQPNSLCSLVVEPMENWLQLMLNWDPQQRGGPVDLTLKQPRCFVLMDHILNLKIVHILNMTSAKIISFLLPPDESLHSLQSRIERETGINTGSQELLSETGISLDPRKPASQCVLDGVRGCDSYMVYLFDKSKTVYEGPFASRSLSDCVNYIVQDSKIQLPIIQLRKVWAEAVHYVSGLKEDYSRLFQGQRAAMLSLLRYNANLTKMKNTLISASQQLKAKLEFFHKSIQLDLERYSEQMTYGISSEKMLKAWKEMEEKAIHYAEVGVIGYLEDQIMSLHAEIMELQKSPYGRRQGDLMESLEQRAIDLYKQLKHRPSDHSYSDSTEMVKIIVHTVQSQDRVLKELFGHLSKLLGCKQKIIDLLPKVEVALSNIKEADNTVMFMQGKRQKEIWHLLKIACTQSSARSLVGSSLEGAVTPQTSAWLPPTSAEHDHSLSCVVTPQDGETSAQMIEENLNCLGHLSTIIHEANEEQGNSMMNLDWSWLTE

[7] = target: T3, Inhibitor of nuclear factor kappa-B kinase subunit beta (Homo sapiens) (UniProt O14920); settings: at 0.1 µM
T3 sequence (whole entry): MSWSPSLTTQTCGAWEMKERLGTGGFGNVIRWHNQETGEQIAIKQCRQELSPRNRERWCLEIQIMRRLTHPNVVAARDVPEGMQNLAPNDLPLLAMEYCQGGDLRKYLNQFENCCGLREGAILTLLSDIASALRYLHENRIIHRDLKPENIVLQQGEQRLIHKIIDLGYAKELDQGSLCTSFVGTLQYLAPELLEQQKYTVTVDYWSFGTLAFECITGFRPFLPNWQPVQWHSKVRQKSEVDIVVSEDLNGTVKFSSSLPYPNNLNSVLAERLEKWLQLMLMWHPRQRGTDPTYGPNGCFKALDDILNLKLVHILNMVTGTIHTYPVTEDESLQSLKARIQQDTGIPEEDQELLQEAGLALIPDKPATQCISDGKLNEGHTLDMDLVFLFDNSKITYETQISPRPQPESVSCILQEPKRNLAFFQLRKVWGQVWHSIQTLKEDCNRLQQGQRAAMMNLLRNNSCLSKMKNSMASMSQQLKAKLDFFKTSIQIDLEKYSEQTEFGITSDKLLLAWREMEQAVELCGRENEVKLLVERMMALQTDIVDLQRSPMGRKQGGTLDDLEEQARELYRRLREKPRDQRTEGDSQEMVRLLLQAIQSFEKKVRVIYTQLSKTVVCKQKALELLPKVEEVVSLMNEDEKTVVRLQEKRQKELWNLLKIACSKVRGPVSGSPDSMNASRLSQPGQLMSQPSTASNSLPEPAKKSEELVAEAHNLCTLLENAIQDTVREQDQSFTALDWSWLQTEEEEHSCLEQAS

[8] = target: T3, Inhibitor of nuclear factor kappa-B kinase subunit beta (Homo sapiens); settings: at 1 µM
[9] = target: T4, Inhibitor of nuclear factor kappa-B kinase subunit epsilon (Homo sapiens) (UniProt Q14164); settings: at 0.1 µM;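 further: mean inhibition of IKKε reported, from the GSK PKIS dataset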
T4 sequence (whole entry): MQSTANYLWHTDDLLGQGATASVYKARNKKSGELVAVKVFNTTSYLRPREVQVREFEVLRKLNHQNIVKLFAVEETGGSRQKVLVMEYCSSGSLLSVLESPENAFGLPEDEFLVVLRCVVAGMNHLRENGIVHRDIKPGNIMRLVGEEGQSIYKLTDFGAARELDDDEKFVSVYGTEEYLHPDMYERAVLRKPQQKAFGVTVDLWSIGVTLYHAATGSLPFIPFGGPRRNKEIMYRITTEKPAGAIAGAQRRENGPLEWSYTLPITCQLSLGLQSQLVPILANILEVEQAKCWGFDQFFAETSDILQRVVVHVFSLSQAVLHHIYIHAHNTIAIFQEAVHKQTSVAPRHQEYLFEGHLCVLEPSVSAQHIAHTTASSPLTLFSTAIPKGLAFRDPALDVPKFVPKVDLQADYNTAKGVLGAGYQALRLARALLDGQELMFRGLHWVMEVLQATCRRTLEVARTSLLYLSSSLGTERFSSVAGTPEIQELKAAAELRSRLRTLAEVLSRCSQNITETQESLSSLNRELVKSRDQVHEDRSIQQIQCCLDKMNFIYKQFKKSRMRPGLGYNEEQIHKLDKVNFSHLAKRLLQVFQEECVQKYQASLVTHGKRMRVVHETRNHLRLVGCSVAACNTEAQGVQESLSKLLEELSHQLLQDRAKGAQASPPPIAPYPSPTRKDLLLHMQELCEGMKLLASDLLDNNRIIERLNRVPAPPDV

[10] = target: T2, Inhibitor of nuclear factor kappa-B kinase subunit alpha (Homo sapiens); settings: at 1 µM

Chain of Casein kinase II subunit alpha (Homo sapiens) (P68400 whole entry, looked up): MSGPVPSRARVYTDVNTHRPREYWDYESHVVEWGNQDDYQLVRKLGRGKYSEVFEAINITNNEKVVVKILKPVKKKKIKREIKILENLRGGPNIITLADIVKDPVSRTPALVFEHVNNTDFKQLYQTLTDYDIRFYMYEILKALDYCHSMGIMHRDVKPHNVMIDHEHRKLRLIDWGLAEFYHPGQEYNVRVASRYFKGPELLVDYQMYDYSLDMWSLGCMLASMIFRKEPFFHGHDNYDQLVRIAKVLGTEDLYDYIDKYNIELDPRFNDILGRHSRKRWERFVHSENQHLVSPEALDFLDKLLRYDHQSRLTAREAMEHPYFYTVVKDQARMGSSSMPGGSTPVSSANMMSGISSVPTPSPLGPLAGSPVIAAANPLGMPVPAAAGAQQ
Chain of Sphingosine kinase 1 (Homo sapiens) (Q9NYA1 whole entry): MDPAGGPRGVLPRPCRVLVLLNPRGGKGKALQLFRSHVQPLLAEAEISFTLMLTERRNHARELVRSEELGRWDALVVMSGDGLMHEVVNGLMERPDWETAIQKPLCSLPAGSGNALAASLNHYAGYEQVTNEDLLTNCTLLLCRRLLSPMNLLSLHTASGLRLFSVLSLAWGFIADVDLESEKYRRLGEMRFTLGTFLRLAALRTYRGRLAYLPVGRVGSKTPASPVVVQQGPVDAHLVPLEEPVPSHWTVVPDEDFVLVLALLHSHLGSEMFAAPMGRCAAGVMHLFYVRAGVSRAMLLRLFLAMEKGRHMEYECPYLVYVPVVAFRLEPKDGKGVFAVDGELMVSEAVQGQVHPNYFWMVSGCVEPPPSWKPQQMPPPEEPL

Compound	inhibition [1] [%]	inhibition [2] [%]	inhibition [3] [%]	inhibition [4] [%]	inhibition [5] [%]	inhibition [6] [%]	inhibition [7] [%]	inhibition [8] [%]	inhibition [9] [%]	inhibition [10] [%]
NC(=O)c1ccc(-c2nc(-c3ccccn3)c(-c3ccc4c(c3)OCO4)[nH]2)cc1	-3.93	-0.17	-0.84	2.1	4.61	7.62	3.19	3.61	3.15	–
CS(=O)(=O)CCNCc1ccc(-c2ccc3ncnc(Nc4ccc(OCc5ccccc5)c(Cl)c4)c3c2)o1	2.51	1.2	-1.85	-1.12	1.71	-2.26	-1.73	0.03	0.17	2.45
CN1CCC(C(=O)Nc2n[nH]c3nnc(-c4ccccc4)cc23)CC1	-3.46	-0.94	-2.16	6.73	12.2	6.86	11.4	12.4	7.37	1.13
CC1=C(C(=O)Nc2ccc3[nH]ncc3c2)C(c2ccc3ccccc3c2)CC(=O)N1 (configuration not stated)	0	0.52	0.65	3.48	6.51	-1.96	1.45	0.58	3.14	1.55
CCn1c(-c2nonc2N)nc2c(N3CCCC3)nccc21	-1.44	0.74	-0.77	-0.14	-0.49	8.52	0.45	-0.76	-2.71	5.88
CCn1c(-c2nonc2N)nc2c(C#CC(C)(C)O)nc(OC[C@@H](N)c3ccccc3)cc21	2.57	-1.25	-2.35	0.95	1.36	4.77	-2.58	-1.93	0.47	2.26
COc1cc2ncn(-c3cc(OCc4ccccc4C(F)(F)F)c(C(N)=O)s3)c2cc1OC	-5.26	0.75	-2	7.47	8.83	9.42	5.69	5.75	6.51	3.6
Fc1cccc(COc2ccc(Nc3ncnc4sc(-c5cccs5)cc34)cc2Cl)c1	1.25	-2.31	1.14	-0.4	1.52	3.55	1.1	0.28	-0.11	1.01
COC(=O)Nc1nc2cc(Oc3cccc(NC(=O)Nc4cc(C(F)(F)F)ccc4F)c3)ccc2[nH]1	2.3	0	0.65	-0.44	-0.84	-3.67	0.52	1.91	1.54	4.99
COc1cc2c(cc1Nc1nc(N3CCc4ccccc43)c3cc[nH]c3n1)N(C(=O)CN(C)C)CC2	-1.12	-0.36	0.81	0.13	-9.3	2.9	4.25	-1.42	0.88	0.37
CC(=O)Nc1cccc(C#Cc2cncnc2Nc2ccc(OCc3cccc(F)c3)c(Cl)c2)n1	0.51	1.73	-0.13	2.14	9.24	2.26	-3.08	2.94	2.95	-1.99
[O-][S+]1CCN(Cc2ccc(-c3ccc4ncnc(Nc5ccc(OCc6ccccc6)c(F)c5)c4c3)o2)CC1	-3.44	0.02	–	-1.48	1.56	1.7	4.51	-0.14	3.11	1.1
Cc1nn(C)c2cc(N(C)c3ccnc(Nc4cccc(S(N)(=O)=O)c4)n3)ccc12	1.31	0.44	0.14	2.59	1.94	2.21	4.27	4.54	4.1	3.6
COc1ccc(-c2coc3ncnc(N)c23)cc1	2.86	1.04	-0.88	4.06	-2.3	4.01	10.3	9.84	5.67	-4.53
CCn1c(-c2nonc2N)nc2c(C#CC(C)(C)O)nc(CN3CCCC3)cc21	0.08	2.01	1.13	-0.41	0.78	-1.06	-1.14	-3.01	5.75	0.78
NC(=O)c1cccc(Nc2nccc(Nc3cccc4[nH]ncc34)n2)c1	-1.98	-0.9	0.58	-0.25	3.56	7.29	-0.17	17.4	-3.38	41
Nc1nc(-c2ccccn2)c(-c2ccc3ncccc3n2)s1	-3.49	-0.63	-3.19	2.62	10.1	4.74	4.18	4.54	3.83	9.42
CCCN1CCC=C(c2ccc(Nc3nc(Nc4ccccc4C(N)=O)c4cc[nH]c4n3)c(C)c2)C1	1.28	-1.02	0.04	33.7	72	13.6	5.1	8.74	9.65	16
CCn1c(-c2nonc2N)nc2ccncc21	-0.31	-1.06	0.26	-4.19	-5.18	-7.12	5.3	3.24	3.33	–
CS(=O)(=O)CCNCc1ccc(-c2ccc3ncnc(Nc4ccc(OCc5cccc(F)c5)c(C(F)(F)F)c4)c3c2)o1	-2.4	0.03	0.79	3.22	5.65	7.6	5.87	5.15	5.42	5.45
COC(=O)Nc1nc2cc(Oc3ccc(NC(=O)Nc4cccc(C(=O)O)c4)cc3)ccc2[nH]1	-2.52	0.52	-0.25	1.52	8.32	5.47	1.26	2.79	3.11	-3.86
O=C1NC(=O)C(c2cccc(Cl)c2)=C1Nc1ccc(O)c(Cl)c1	-1.72	-1.48	-0.07	-2.69	-1.28	0.7	-0.95	-3.39	-0.3	0.73
O=C1Nc2ccc(C(=O)c3ccco3)cc2C1=Cc1cc(Cl)c(O)c(Cl)c1	-1.68	1.43	1.2	18	55.2	2.59	5.21	2.45	24.9	8.32
N#Cc1c(NC(=O)c2cccc3ccccc23)sc2c1CCCC2	-0.69	1.73	0.03	1.53	-0.03	5.48	3.31	2.19	4.91	6.29
COc1cc2ncn(-c3cc(O[C@H](C)c4ccccc4Cl)c(C(N)=O)s3)c2cc1OC	-3.88	0.33	-2.47	5.76	19.5	6.13	3.99	6.57	8.51	9.16
CCn1c(-c2nonc2N)nc2cnc(Oc3cccc(NC(=O)c4ccc(OCCN5CCOCC5)cc4)c3)cc21	-0.28	0.73	-0.35	2.94	5.71	11	5.72	2.67	7.92	10.1
CS(=O)(=O)CCN(CC#N)Cc1ccc(-c2ccc3ncnc(Nc4ccc(OCc5cccc(F)c5)c(Cl)c4)c3c2)o1	-0.02	-0.3	-0.75	5.37	1.72	4.16	3.6	3.73	1.37	2.09
CN(C)c1cc2c(Nc3ccc4nc(Cc5ccccc5)[nH]c4c3)ncnc2cn1	-4.39	-0.89	-0.82	3.31	1.45	9.26	7.48	6.68	17.5	9.4
